Rows were chosen to be rich in hits. Some 7.2% of all compounds tested hit in one or more screens of this group.
ALR inh: inhibitors of human ALR sulfhydryl oxidase, primary screen, biochemical, H2O2 detection, HRP-luminol luminescence, single point. FAD-linked sulfhydryl oxidase ALR (Homo sapiens), P55789. purified ALR, DTT oxidation. inhibition, % (test concentration not listed). 290,000 tested, 3.8% active. AID 485317, 2010;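 active means mean replicate inhibition above about 79%, with every replicate also reaching it, limit read from the data; inconclusive means only one of the two criteria met; inactive means mean below limit and not every replicate reaching it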
SUMO Mot1 rescue: yeast Mot1-301 growth rescue at high temperature, primary screen, SUMOylation pathway inhibitor project, S. cerevisiae, ATP luminescence, 38.5C; S. cerevisiae Mot1-301 growth rescue; percent above DMSO median, 100 means doubled; growth rescue, % at 18.8 µM; 320,000 tested, 1% active;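 active means every valid replicate shows activation above 250% relative to neutral control wells; inactive means the rest, any valid replicate at or below 250%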;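 further: OY570 slx delta 5 strain wells were the positive control but not used for scaling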
AHR act: AHR activators, primary screen, cell-based, luminescence, luciferase reporter, human; AHR-responsive luciferase reporter cells; activation, % at 5 µM; 320,000 tested, 2.5% active; AID 2796, 2010; in the data active means activation above about 47%;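 further: 0% = vehicle wells and 100% = reference agonist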
A1 inh: caspase 3/7 activation in MEF A1-2A-BIM cells, primary screen, A1 inhibitor project, cell-based, luminescence, HTS. Caspase-Glo 3/7 luminescence, 3 h; percent of clofoctol response, vehicle zero. caspase activation, % (no concentration beside the values). 330,000 tested, 0.066% active. AID 2462, 2010;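 active means over half of replicate activation scores above 10%, or exactly half above 10 with the replicate mean above 10; inconclusive means replicate mean below 10 yet half the replicates above 10; inactive means over half of replicates below 10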
Efflux pump mplx: inhibitors of Candida efflux pumps in yeast, primary screen, S. cerevisiae, Nile Red, multiplex; S. cerevisiae Candida pump triplex; inhibition, % at 10 µM; 330,000 tested, 0.44% active; AID 485275, 2010;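 active means plate passing quality check with inhibition over a set limit, or well fluorescence over plate mean plus 4 SD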;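 further: Nile Red retained in pooled yeast measured as flow cytometry median fluorescence; 0% = buffer negative control and 100% = Enniatin B positive control; higher means more Nile Red kept so more efflux inhibition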
VLA-4 inh: inhibition in human VLA-4 binding assay, primary screen, VLA-4 allosteric modulator project, MLPCN library, flow cytometry, VLA-4 expressing cells | Integrin alpha-4 (Homo sapiens), P13612 | ligand binding flow cytometry | inhibition, % (about 7 µM as worked out from the volumes in the protocol) | 330,000 tested, 0.2% active; in the data active means inhibition above about 50%
Target sequence (P13612 whole entry, looked up): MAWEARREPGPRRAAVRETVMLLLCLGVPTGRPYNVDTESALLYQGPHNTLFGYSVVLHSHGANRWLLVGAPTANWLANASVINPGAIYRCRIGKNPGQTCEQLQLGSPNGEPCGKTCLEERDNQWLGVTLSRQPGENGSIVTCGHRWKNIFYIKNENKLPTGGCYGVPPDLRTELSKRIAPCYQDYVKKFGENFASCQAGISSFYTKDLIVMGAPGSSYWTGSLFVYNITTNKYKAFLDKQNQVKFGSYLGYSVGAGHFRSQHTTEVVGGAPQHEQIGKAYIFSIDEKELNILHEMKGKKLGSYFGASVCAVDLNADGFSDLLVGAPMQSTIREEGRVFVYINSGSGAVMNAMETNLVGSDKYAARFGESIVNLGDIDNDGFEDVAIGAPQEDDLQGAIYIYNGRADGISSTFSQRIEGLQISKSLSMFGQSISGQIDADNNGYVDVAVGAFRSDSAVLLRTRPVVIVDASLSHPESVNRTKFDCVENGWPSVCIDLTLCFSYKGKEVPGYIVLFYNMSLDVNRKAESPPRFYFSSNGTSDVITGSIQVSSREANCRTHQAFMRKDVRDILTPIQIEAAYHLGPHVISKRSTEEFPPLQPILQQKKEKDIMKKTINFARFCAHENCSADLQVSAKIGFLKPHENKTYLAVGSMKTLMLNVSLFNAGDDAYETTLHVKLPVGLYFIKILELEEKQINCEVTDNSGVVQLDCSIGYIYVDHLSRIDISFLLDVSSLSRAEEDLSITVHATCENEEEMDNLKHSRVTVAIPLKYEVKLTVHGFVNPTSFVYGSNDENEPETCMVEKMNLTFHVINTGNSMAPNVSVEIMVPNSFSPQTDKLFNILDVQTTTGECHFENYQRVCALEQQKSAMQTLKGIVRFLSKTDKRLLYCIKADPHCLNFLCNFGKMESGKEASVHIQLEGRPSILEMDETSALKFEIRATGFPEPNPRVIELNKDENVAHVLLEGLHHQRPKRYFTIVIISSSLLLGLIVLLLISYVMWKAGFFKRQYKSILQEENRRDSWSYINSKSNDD
AHR act confirm: AHR activators, confirmation, cell-based, luminescence, luciferase reporter, human. shares compounds with AHR act. human cells, AHR-responsive luciferase reporter. activation, % at 9 µM. 2,300 tested, 87% active. AID 2845, 2010; in the data active means activation above about 49%;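 further: HepG2 hepatoma cells carrying a DRE-driven firefly luciferase reporter; 0% = vehicle wells and 100% = reference agonist wells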
PXR act counter: human PXR activators, counter-screen for AHR activator project, cell-based, luciferase luminescence | shares compounds with AHR act | cell-based PXR reporter | activation, % at 11.6 µM | 2,300 tested, 88% active | AID 434939, 2010; in the data active means activation above about 11%;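 further: human hepatoma DPX-2 cells expressing full-length human PXR; 0% = DMSO and 100% = reference agonist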
Numbers without * were called inactive; ? = inconclusive; nt = no result given.

SMILES | ALR inh | SUMO Mot1 rescue | AHR act | A1 inh | Efflux pump mplx | VLA-4 inh | AHR act confirm | PXR act counter
c1cc(-c2cccs2)nc(-c2cccs2)c1 | 0 | 14 | 96* | -1 | 0 | 4 | 84* | 16*
COc1ccc(C2=C(C)C(N3CCN(C(=O)c4ccco4)CC3)=NS2(=O)=O)cc1 | -1 | -1 | -2 | 1 | 0 | 1 | nt | nt
NC(=S)N/N=C/c1ccc(-c2cc(Cl)c(Cl)cc2Cl)o1 | -2 | -15 | 108* | -1 | 0 | 5 | 102* | 22*
COc1ccc(C(C)(C)C)cc1NC(=O)CCc1c(C)noc1C | nt | 16 | 9 | 0 | 0 | 9 | nt | nt
Cn1c(SCC(=O)NCc2cccs2)nnc1-c1ccc(O)cc1 | -15 | 2 | 1 | 0 | 0 | 3 | nt | nt
COc1cc(N=Nc2ccc3ccccc3c2)ccc1O | nt | 25 | 84* | -8 | 0 | 5 | 28 | 13*
CC1CC(C)CN(C(=S)Nc2ccc(OC(F)F)cc2)C1 (centres undefined) | -2 | 288 | 83* | 0 | 0 | 0 | 64* | 118*
COc1ccc(Cl)cc1NCCC(O)c1ccc(F)cc1 (centres undefined) | 99* | -14 | 89* | 0 | 0 | -4 | 21 | 40*
CCNC(=S)/N=C(/Nc1ccccc1)Nc1nc(C)cc(C)n1 | nt | 221 | 80* | -1 | 0 | -19 | 113* | 64*
Cc1ccc(N2C(=O)C3CCCN3C2=S)cc1 (centres undefined) | -4 | 231 | 11 | 1 | 0 | 22 | nt | nt
COc1cccc2[nH]c3c(N4CCCC(C)C4)ncnc3c12 (centres undefined) | -1 | -9 | 81* | 0 | 0 | 13 | 97* | 69*
CC(=O)OC(C(=O)NC1CCCCC1)c1ccc(Cl)c(Cl)c1 (centres undefined) | 7 | -1 | 3 | 1 | 0 | 3 | nt | nt
CNC(=O)COc1coc(CN2CCN(c3ccc(F)cc3)CC2)cc1=O | 2 | -7 | 0 | 0 | 0 | 17 | nt | nt
COc1cccc(C(=O)Nc2ccc3[nH]ncc3c2)c1OC | -6 | -12 | 92* | 0 | 0 | 6 | 68* | 12*
COc1ccc(NC(=O)c2ccco2)cc1NC(=O)c1ccccc1F | -1 | 21 | 87* | 0 | 0 | 13 | 95* | 12*
CCCC1=[N+](CC(=O)c2ccc(C)cc2)CCn2cccc21 | 8 | -3 | 82* | 0 | 0 | -1 | 112* | 22*
O=C1Nc2ccccc2/C1=C/c1ccccc1F | 34 | 5 | 94* | 1 | 0 | 2 | 93* | 17*
Cc1nc(N)nc(Nc2ccc(Cl)cc2)c1Br | nt | 61 | 92* | 0 | 0 | 8 | 99* | nt
O=C(NCCc1ccccc1)c1n[nH]c2ccccc12 | ? | -6 | 101* | -1 | 0 | 7 | 103* | 71*
Cc1nc(-c2cccnc2)sc1C(=O)Nc1ccc(C(F)(F)F)cc1 | -2 | 19 | 95* | 0 | 0 | 12 | 61* | 10*
O=C(NNC(=O)c1cccc(O)c1)Nc1ccc([N+](=O)[O-])cc1 | -1 | 8 | 2 | -1 | 0 | -3 | nt | nt
O=C(Nc1ccc(Cl)c(Cl)c1)c1ccccc1 | 4 | 42 | 102* | -4 | 0 | 30 | 122* | 12*
CCCC1=NCCn2cccc21 | nt | -20 | 0 | 1 | 0 | 8 | nt | nt
O=C(COC(=O)CCC1CCCC1)Nc1ccc(Cl)cc1F | -3 | 27 | 0 | 0 | 0 | 2 | nt | nt
CCn1nc(NC(=O)c2ccncc2)c2cc3ccc(C)cc3nc21 | -1 | -8 | 12 | 1 | 0 | 0 | nt | nt
SMILES | ALR inh | SUMO Mot1 rescue | AHR act | A1 inh | Efflux pump mplx | VLA-4 inh | AHR act confirm | PXR act counter
COc1cccc2c(=O)c3cccc(N)c3[nH]c12 | nt | 11 | 80* | 0 | 0 | 14 | 60* | nt
CNc1ccccc1-c1nc2ccccc2n(C)c1=O | ? | 1 | 113* | 3 | 0 | 1 | 107* | 41*
Cc1cccc(NC(=O)c2cnc3sccn3c2=O)n1 | nt | 20 | 168* | -1 | 0 | 39 | 135* | 14*
Fc1ccccc1/C=N/Nc1ncnc2nc[nH]c12 | 56 | 147 | 130* | -2 | 0 | -6 | 83* | 40*
Cc1cnc(C(=O)N2CCN(S(=O)(=O)c3cccc(Br)c3)CC2)cn1 | -3 | 40 | -2 | -2 | 0 | 10 | nt | nt
CCOc1ccc2c(c1)C(N(CCN1CCOCC1)C(=S)Nc1ccccc1OC)CC(C)(C)O2 (centres undefined) | -2 | -18 | -1 | 0 | 0 | -18 | nt | nt
Cc1ccc(S(=O)(=O)Nc2ccc3c(c2)C(=O)N([C@H](C)CO)C[C@H](C)[C@@H](CN(C)Cc2ccc(-c4ccccc4)cc2)O3)cc1 | -1 | 8 | 0 | 0 | 0 | -7 | nt | nt
O=c1c2ccccc2oc2nc(-c3ccco3)n(-c3ccccc3)c(=O)c12 | -16 | 5 | 95* | -1 | 0 | 26 | 148* | 33*
Cc1ccccc1NC(=O)COc1ccc(S(=O)(=O)N2CCCC2)cc1C | nt | 124 | 3 | -1 | 1 | 4 | nt | nt
Cc1noc(C)c1COc1ccc(C(=O)OCC(=O)NCCN2C(=O)CSC2=O)cc1 | -8 | 3 | 0 | 0 | 0 | 6 | nt | nt
COc1ccccc1/C=C/C(=O)OCC(=O)c1c[nH]c2ccccc12 | nt | 106 | 17 | 0 | 0 | 6 | nt | nt
Cn1cc(C(=O)N/N=C/C(Br)=C\c2ccccc2)ccc1=O | -5 | -36 | 112* | 1 | 0 | 1 | 77* | 11*
Brc1ccc(-c2nnc(-c3ccccc3)c(N3CCSCC3)n2)cc1 | 19 | -16 | 123* | -2 | 0 | 0 | 93* | 75*
Cc1cc2nn(-c3ccc(Cl)cc3)nc2cc1N | -1 | -14 | 81* | -3 | 0 | -12 | 192* | 24*

Screening results (PubChem)
